Read-out in test [1]: Transforming growth factor beta 1 (TGFb1), TGFB1 (gene 7040)
As to the kind of experiment: BSK_KF3CT_TGFb1: BioMAP Diversity Plus: KF3CT Assay for Transforming growth factor beta 1 (TGFb1) Biomarker Activity (AID 2283072). As to conditions: primary human keratinocytes with fibroblasts; actives raise or lower the signal. The method, boiled down: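 KF3CT co-culture (keratinocytes + fibroblasts), 24 h exposure → TGF-b1 ELISA → bidirectional fit, DMSO = baseline. Parallel SRB total-protein staining (0.1% SRB, 10% TCA fixation, 560 nm) for cytotoxicity.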

Read-out in test [2]: C-C motif chemokine 2 (Homo sapiens) (UniProt P13500)
Description: BSK_KF3CT_MCP1: BioMAP Diversity Plus: KF3CT Assay for Monocyte Chemoattractant Protein 1 (MCP1/CCL2) Biomarker Activity (AID 2283073). As to conditions: primary human keratinocytes with fibroblasts; actives raise or lower the signal. The essentials:
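KF3CT skin co-culture (keratinocytes/foreskin fibroblasts), 24 h post-dose; MCP-1 by ELISA; gain/loss of signal fit bidirectionally vs DMSO baseline.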

Read-out in test [3]: Matrix Metallopeptidase 9 (MMP9), MMP9 (gene 4318)
As to the kind of experiment: BSK_KF3CT_MMP9: BioMAP Diversity Plus: KF3CT Assay for Matrix Metallopeptidase 9 (MMP9) Biomarker Activity (AID 2283074).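 As to AC50: MMP9 protein level quantified by ELISA in the co-culture.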 As to conditions: primary human keratinocytes with fibroblasts; actives raise or lower the signal. The method, boiled down:
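MMP-9 quantified by ELISA after 24 h chemical treatment of primary human skin keratinocyte/fibroblast co-cultures; gain or loss fitted against DMSO, with parallel SRB staining (0.1% SRB, 560 nm) for overt cytotoxicity.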

Read-out in test [4]: urokinase plasminogen activator (uPA), PLAU (gene 5328)
Description: BSK_KF3CT_uPA: BioMAP Diversity Plus: KF3CT Assay for urokinase plasminogen activator (uPA) Biomarker Activity (AID 2283075). As to conditions: primary human keratinocytes with fibroblasts; actives raise or lower the signal. The method, boiled down:
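ELISA read-out of uPA 24 h after dosing human skin keratinocytes co-cultured with foreskin fibroblasts. Signal change fitted both ways relative to DMSO; sulforhodamine B on parallel cultures marks overt cytotoxicity.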

Read-out in test [5]: CD40, CD40 (gene 958)
Description: BSK_LPS_CD40: BioMAP Diversity Plus: LPS Assay for CD40 Biomarker Activity (AID 2283076). Conditions: primary human HUVEC with PBMC; actives raise or lower the signal. The method, boiled down:
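ELISA readout of CD40 in HUVEC/PBMC co-culture (BSK_LPS system), 24 h post-dosing; bidirectional curve fit, DMSO baseline; parallel SRB total-protein staining for cytotoxicity.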

Read-out in test [6]: Interleukin-8 (IL8), CXCL8 (gene 3576)
As to the kind of experiment: BSK_LPS_IL8: BioMAP Diversity Plus: LPS Assay for Interleukin-8 (IL8) Biomarker Activity (AID 2283078). Conditions: primary human HUVEC with PBMC; actives raise or lower the signal. The essentials:
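HUVEC + PBMC co-culture, LPS-activated; test chemicals dosed, IL-8 read by ELISA at 24 h. Bidirectional curve fit vs DMSO baseline (gain or loss of signal).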

Test [7] in a line: BSK_LPS_SRB: Viability Assessment in the BioMAP Diversity Plus: LPS Assay (AID 2283079).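 Also: total protein by sulforhodamine B absorbance as a cytotoxicity measure; measured one day after compound addition; fitted in both directions against DMSO so loss or gain of signal counts.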 Conditions: primary human HUVEC with PBMC. The method, boiled down:
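HUVEC + PBMC co-culture, LPS-stimulated; compound 24 h. 10% TCA fix, 0.1% SRB stain, A560. Bidirectional fit vs DMSO.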

Read-out in test [8]: Interleukin-1 alpha (IL1a), IL1A (gene 3552)
Description: BSK_LPS_IL1a: BioMAP Diversity Plus: LPS Assay for Interleukin-1 alpha (IL1a) Biomarker Activity (AID 2283080). Conditions: primary human HUVEC with PBMC; actives raise or lower the signal. The essentials:
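HUVEC/PBMC co-culture, LPS system; 24 h after dosing; IL-1a by ELISA; gain or loss of signal fitted bidirectionally vs DMSO baseline.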

Read-out in test [9]: Monocyte Chemoattractant Protein-1 (MCP1), CCL2 (gene 6347)
Description: BSK_LPS_MCP1: BioMAP Diversity Plus: LPS Assay for Monocyte Chemoattractant Protein-1 (MCP1) Biomarker Activity (AID 2283081). Conditions: primary human HUVEC with PBMC; actives raise or lower the signal. The method, boiled down: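 ELISA read-out of MCP-1 after 24 h chemical dosing of a human umbilical vein endothelial cell/peripheral blood mononuclear cell co-culture stimulated with LPS. Gain or loss of signal fitted relative to DMSO controls.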

Test [10] can be described thus: BSK_LPS_PGE2: BioMAP Diversity Plus: LPS Assay for Prostaglandin E2 (PGE2) Biomarker Activity (AID 2283082). As to conditions: primary human HUVEC with PBMC; actives raise or lower the signal. The method, boiled down: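 Compounds were added to the LPS co-culture of endothelium and PBMC, and PGE2 was measured by ELISA after 24 h. Responses in either direction were fitted with DMSO as baseline.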

Read-out in test [11]: Tissue Factor, F3 (gene 2152)
As to the kind of experiment: BSK_LPS_TissueFactor: BioMAP Diversity Plus: LPS Assay for Tissue Factor Biomarker Activity (AID 2283084). Conditions: primary human HUVEC with PBMC; actives raise or lower the signal. The method, boiled down:
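HUVEC/PBMC co-culture, LPS-activated; CD142 ELISA read 24 h post-dose; bidirectional curve fit vs DMSO negative control.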

Read-out in test [12]: Tumor necrosis factor (Homo sapiens) (UniProt P01375)
Description: BSK_LPS_TNFa: BioMAP Diversity Plus: LPS Assay for Tumour Necrosis Factor alpha (TNFa) Biomarker Activity (AID 2283085). Conditions: primary human HUVEC with PBMC; actives raise or lower the signal. The essentials: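 Cells (umbilical vein endothelium plus peripheral blood mononuclear cells) were dosed with chemical, incubated 24 h, then TNFa was quantified by ELISA; values derive from bidirectional fitting with DMSO as baseline.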

Read-out in a further test: CD38, CD38 (gene 952)
Description: BSK_SAg_CD38: BioMAP Diversity Plus: SAg Assay for CD38 Biomarker Activity (AID 2283087). Conditions: primary human HUVEC with PBMC; actives raise or lower the signal. The method, boiled down: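 CD38 quantified by ELISA (fluorescence) in a superantigen-activated endothelial cell–PBMC co-culture at 24 h post-dose. Activity fitted in both directions relative to DMSO; parallel SRB and Alamar Blue cytotoxicity read-outs.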

Read-out in test [13]: CD40, CD40 (gene 958)
As to the kind of experiment: BSK_SAg_CD40: BioMAP Diversity Plus: SAg Assay for CD40 Biomarker Activity (AID 2283088). As to conditions: primary human HUVEC with PBMC; actives raise or lower the signal. The method, boiled down:
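HUVEC/PBMC co-culture, 24 h post-dose; CD40 by ELISA, fluorescence intensity; bidirectional fit vs DMSO negative control.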

Read-out in another test: CD69, CD69 (gene 969)
As to the kind of experiment: BSK_SAg_CD69: BioMAP Diversity Plus: SAg Assay for CD69 Biomarker Activity (AID 2283089). Conditions: primary human HUVEC with PBMC; actives raise or lower the signal. The essentials: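 ELISA, fluorescence read-out: CD69 on human umbilical vein endothelial cell + PBMC co-culture, 24 h post-dosing. Gain or loss of signal fitted bidirectionally against DMSO baseline.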

Read-out in test [14]: Monocyte Chemoattractant Protein-1 (MCP1), CCL2 (gene 6347)
As to the kind of experiment: BSK_SAg_MCP1: BioMAP Diversity Plus: SAg Assay for Monocyte Chemoattractant Protein-1 (MCP1) Biomarker Activity (AID 2283090). Conditions: primary human HUVEC with PBMC; actives raise or lower the signal. The method, boiled down:
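Values derive from bidirectional fitting of ELISA-measured MCP1 against DMSO controls. Readings were taken 24 h after dosing human vascular endothelial cells co-cultured with peripheral blood mononuclear cells under superantigen stimulation.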

Read-out in test [15]: E-selectin (Homo sapiens) (UniProt P16581)
As to the kind of experiment: BSK_SAg_Eselectin: BioMAP Diversity Plus: SAg Assay for Eselectin Biomarker Activity (AID 2283091). Conditions: primary human HUVEC with PBMC; actives raise or lower the signal. The essentials:
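E-selectin ELISA readout at 24 h post-dosing in human umbilical vein endothelial cell/PBMC co-culture; gain or loss of signal fitted relative to DMSO baseline.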

Read-out in test [16]: Vascular cell adhesion molecule 1 (VCAM1), VCAM1 (gene 7412)
As to the kind of experiment: BSK_LPS_VCAM1: BioMAP Diversity Plus: LPS Assay for Vascular cell adhesion molecule 1 (VCAM1) Biomarker Activity (AID 2283086). Conditions: primary human HUVEC with PBMC; actives raise or lower the signal. The method, boiled down: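 Cells are dosed in an LPS-stimulated endothelial/mononuclear co-culture and, after 24 h, VCAM-1 is quantified by ELISA. Activity in either direction is fitted relative to the DMSO negative control.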

Read-out in test [17]: Macrophage colony-stimulating factor (MCSF), CSF1 (gene 1435)
As to the kind of experiment: BSK_LPS_MCSF: BioMAP Diversity Plus: LPS Assay for Macrophage colony-stimulating factor (MCSF) Biomarker Activity (AID 2283083). Conditions: primary human HUVEC with PBMC; actives raise or lower the signal. The essentials: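 HUVEC + PBMC co-culture (human primary), 24 h post-dose; M-CSF by ELISA; gain/loss of signal fitted bidirectionally vs DMSO baseline.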

Activity calls are given as the source filed them. The calls were made as follows: active = hit-call score of the fitted dose curve at least 0.9, where 1 is the maximum; inactive = score below 0.9.

Sequence of Tumor necrosis factor (Homo sapiens) (P01375 whole entry, looked up): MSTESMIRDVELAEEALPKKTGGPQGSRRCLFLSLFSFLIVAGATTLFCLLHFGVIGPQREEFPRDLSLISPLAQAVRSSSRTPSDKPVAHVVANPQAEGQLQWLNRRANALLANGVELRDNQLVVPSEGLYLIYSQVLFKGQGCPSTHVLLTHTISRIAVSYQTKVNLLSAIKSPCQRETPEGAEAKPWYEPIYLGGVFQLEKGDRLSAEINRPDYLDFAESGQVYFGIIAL
Sequence of E-selectin (Homo sapiens) (P16581 whole entry, looked up): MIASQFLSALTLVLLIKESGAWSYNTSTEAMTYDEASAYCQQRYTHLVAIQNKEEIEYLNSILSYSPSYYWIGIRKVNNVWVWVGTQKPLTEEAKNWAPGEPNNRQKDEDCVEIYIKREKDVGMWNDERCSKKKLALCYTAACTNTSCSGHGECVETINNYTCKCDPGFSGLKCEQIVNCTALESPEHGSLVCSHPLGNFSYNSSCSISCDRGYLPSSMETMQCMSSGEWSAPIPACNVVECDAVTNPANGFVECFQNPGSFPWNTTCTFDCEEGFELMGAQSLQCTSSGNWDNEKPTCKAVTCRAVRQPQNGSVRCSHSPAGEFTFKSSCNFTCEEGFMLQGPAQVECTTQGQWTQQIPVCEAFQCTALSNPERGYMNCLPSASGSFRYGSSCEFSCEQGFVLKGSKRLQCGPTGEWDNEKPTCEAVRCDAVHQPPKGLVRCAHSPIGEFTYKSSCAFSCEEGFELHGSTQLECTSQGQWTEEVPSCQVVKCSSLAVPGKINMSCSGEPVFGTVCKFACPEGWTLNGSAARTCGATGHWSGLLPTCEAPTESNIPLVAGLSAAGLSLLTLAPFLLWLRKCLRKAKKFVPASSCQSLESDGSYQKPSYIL

With `C=C(C)C(=O)OCCC(F)(F)C(F)(F)C(F)(F)C(F)(F)C(F)(F)C(F)(F)F`, the outcome is “inactive” in test [1]; “inactive” in [2]; “inactive” in test [3]; “inactive” in test [4]; “inactive” with CD40, CD40 (gene 958) [5]; “inactive” in test [6]. Further, the outcome in test [7], in test [8], in [9], in [10], in test [11] and in [12] was inactive. Further, the outcome with CD38, CD38 (gene 952) was “inactive”; with CD40, CD40 (gene 958) [13] it was “inactive”; with CD69, CD69 (gene 969), “inactive”; in test [14], “inactive”; in [15] it was “inactive”.

Consider `CC(C)(C)CC(C)(C)c1ccc(O)c(-n2nc3ccccc3n2)c1`, for which the outcome was “inactive” in [1]; “inactive” in test [2]; “inactive” in [4]; “inactive” with CD40, CD40 (gene 958) [5]; “inactive” in test [6]; “inactive” in test [7]. Also, the outcome in [8] was “inactive”; in test [9], “inactive”; in test [10], “inactive”; in test [11], “inactive”; in [12] it was “inactive”; with CD38, CD38 (gene 952), “inactive”. Further, the outcome with CD40, CD40 (gene 958) [13] is “inactive”; with CD69, CD69 (gene 969), “inactive”; in test [14], “inactive”; in test [15], “inactive”. Moreover, the AC50 in test [3] was 16.6 µM (active).

As to `NC(=O)N(O)[C@@H]1C=C[C@H](Oc2cccc(Oc3ccc(F)cc3)c2)C1`, the outcome is “inactive” in test [1]; “inactive” in test [2]; “inactive” in test [3]; “inactive” in test [4]; “inactive” in the test with CD40, CD40 (gene 958) [5]; “inactive” in test [6]. In addition, the outcome in test [8] was “inactive”; in [9], “inactive”; in test [11] it was “inactive”; in test [12], “inactive”; in test [16], “inactive”; in the test with CD40, CD40 (gene 958) [13], “inactive”. Also, the outcome in the test with CD69, CD69 (gene 969) was “inactive”; in test [14] it was “inactive”; in test [15] it was “inactive”. Further, the AC50 in test [7] is 3.97 µM (active); in test [10] it was 8.49 µM (active); in the test with CD38, CD38 (gene 952), 26.3 µM (active).

In the case of `CCCCCCCCC(=O)O`, the outcome was “inactive” in test [1]; “inactive” in [2]; “inactive” in test [3]; “inactive” in test [4]; “inactive” with CD40, CD40 (gene 958) [5]; “inactive” in test [6]. The result in test [7], in test [8], in test [9], in test [10], in test [17] and in [11] was inactive. Moreover, the outcome was “inactive” in [12]; “inactive” in the test with CD38, CD38 (gene 952); “inactive” in the test with CD40, CD40 (gene 958) [13]; “inactive” in test [14]; “inactive” in test [15].

Take `c1ccc2c(c1)Cc1ccccc1-2`: the outcome in [1] is “inactive”; in [2] it was “inactive”; in test [3], “inactive”; in test [4] it was “inactive”; with CD40, CD40 (gene 958) [5], “inactive”; in test [6], “inactive”. Besides, the result in [7], in test [8], in test [9], in test [10], in test [11] and in test [12] was inactive. The outcome in test [16] was “inactive”; with CD38, CD38 (gene 952), “inactive”; with CD40, CD40 (gene 958) [13] it was “inactive”; in the test with CD69, CD69 (gene 969) it was “inactive”; in [14], “inactive”; in test [15], “inactive”.

As usually defined, the AC50 is the midpoint of the concentration-response curve, whichever way the signal moves.

The values above are taken from PubChem BioAssay (EPA / NIEHS).
